# The supplement of paper PMC12282887
# ± gives the standard deviation of the averaged measurements.
# Legend:
# Assay in all cases: promoter activity interaction Z-score (Lux/OD deviation from empty-vector control); higher = stronger promoter induction by the compound
# [1] = tested on: E. coli BW25113 acrABp lux reporter
# In short: (§1)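 E. coli BW25113, as wild type or one of three single-gene deletion strains, carried low-copy luxCDABE promoter reporters and grew in 40 µl LB Lennox in 384-well plates at 37°C, with OD600 and luminescence read every 30 min for 12 h. Each compound was run at four 1:2 dilutions in biological duplicates, integration spanned 0–8 h for wild type and 1–9 h for deletion strains, and wells under 10% of the median growth value were dropped. The score is the Z-transformed residual of growth-normalised luminescence fitted against a control.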
# [2] = tested on: E. coli BW25113 micFp lux reporter
# In short: as §1
# [3] = tested on: E. coli BW25113 ompFp lux reporter
# In short: as §1
# [4] = tested on: E. coli BW25113 robp lux reporter
# In short: as §1
# [5] = tested on: E. coli BW25113 soxSp lux reporter
# In short: as §1
# [6] = tested on: E. coli BW25113 tolCp lux reporter
# In short: as §1
# [7] = 17.4 µg/ml, genetic background: wild type
# [8] = 17.4 µg/ml, genetic background: ΔmarA
# [9] = 17.4 µg/ml, genetic background: Δrob
# [10] = 17.4 µg/ml, genetic background: ΔsoxS
# [11] = 34.9 µg/ml, genetic background: wild type
# [12] = 34.9 µg/ml, genetic background: ΔmarA
# [13] = 34.9 µg/ml, genetic background: Δrob
# [14] = 34.9 µg/ml, genetic background: ΔsoxS
# [15] = 69.8 µg/ml, genetic background: wild type
# [16] = 69.8 µg/ml, genetic background: ΔmarA
# [17] = 69.8 µg/ml, genetic background: Δrob
# [18] = 69.8 µg/ml, genetic background: ΔsoxS
# [19] = 139.6 µg/ml, genetic background: wild type
# [20] = 139.6 µg/ml, genetic background: ΔmarA
# [21] = 139.6 µg/ml, genetic background: Δrob
# [22] = 139.6 µg/ml, genetic background: ΔsoxS
compound,measurement,setting,value
Nc1ccn(C[C@@H](CO)OCP(=O)(O)O)c(=O)n1 [Cidofovir],promoter activity interaction Z-score,[1]; [7],-0.283 ± 0.054
same,promoter activity interaction Z-score,[1]; [8],0.149 ± 0.3
same,promoter activity interaction Z-score,[1]; [9],-0.0654 ± 0.1
same,promoter activity interaction Z-score,[1]; [10],-0.0538 ± 0.14
same,promoter activity interaction Z-score,[1]; [11],0.196 ± 0.13
same,promoter activity interaction Z-score,[1]; [12],-0.657 ± 0.64
same,promoter activity interaction Z-score,[1]; [13],0.0446 ± 0.2
same,promoter activity interaction Z-score,[1]; [14],0.215 ± 0.4
same,promoter activity interaction Z-score,[1]; [15],0.219 ± 0.079
same,promoter activity interaction Z-score,[1]; [16],0.553 ± 0.79
same,promoter activity interaction Z-score,[1]; [17],-0.00642 ± 0.084
same,promoter activity interaction Z-score,[1]; [18],0.0852 ± 0.5
same,promoter activity interaction Z-score,[1]; [19],0.22 ± 0.15
same,promoter activity interaction Z-score,[1]; [20],-0.132 ± 0.17
same,promoter activity interaction Z-score,[1]; [21],0.233 ± 0.03
same,promoter activity interaction Z-score,[1]; [22],0.385 ± 0.26
same,promoter activity interaction Z-score,[2]; [7],0.0224 ± 0.19
same,promoter activity interaction Z-score,[2]; [8],0.0154 ± 0.092
same,promoter activity interaction Z-score,[2]; [9],-0.0713 ± 0.17
same,promoter activity interaction Z-score,[2]; [10],0.11 ± 0.48
same,promoter activity interaction Z-score,[2]; [11],-0.0338 ± 0.16
same,promoter activity interaction Z-score,[2]; [12],-0.00819 ± 0.0042
same,promoter activity interaction Z-score,[2]; [13],-0.103 ± 0.19
same,promoter activity interaction Z-score,[2]; [14],-0.106 ± 0.1
same,promoter activity interaction Z-score,[2]; [15],-0.121 ± 0.16
same,promoter activity interaction Z-score,[2]; [16],-0.0731 ± 0.046
same,promoter activity interaction Z-score,[2]; [17],-0.0746 ± 0.21
same,promoter activity interaction Z-score,[2]; [18],-0.0778 ± 0.17
same,promoter activity interaction Z-score,[2]; [19],-0.297 ± 0.16
same,promoter activity interaction Z-score,[2]; [20],-0.185 ± 0.15
same,promoter activity interaction Z-score,[2]; [21],-0.00734 ± 0.29
same,promoter activity interaction Z-score,[2]; [22],-0.28 ± 0.054
same,promoter activity interaction Z-score,[3]; [7],-0.101 ± 0.21
same,promoter activity interaction Z-score,[3]; [8],-0.0401 ± 0.19
same,promoter activity interaction Z-score,[3]; [9],-0.282 ± 0.46
same,promoter activity interaction Z-score,[3]; [10],0.292 ± 0.4
same,promoter activity interaction Z-score,[3]; [11],0.3 ± 0.056
same,promoter activity interaction Z-score,[3]; [12],-0.163 ± 0.48
same,promoter activity interaction Z-score,[3]; [13],0.122 ± 0.34
same,promoter activity interaction Z-score,[3]; [14],0.493 ± 0.19
same,promoter activity interaction Z-score,[3]; [15],0.00967 ± 0.29
same,promoter activity interaction Z-score,[3]; [16],-0.0743 ± 0.39
same,promoter activity interaction Z-score,[3]; [17],-0.0183 ± 0.51
same,promoter activity interaction Z-score,[3]; [18],0.835 ± 0.063
same,promoter activity interaction Z-score,[3]; [19],0.281 ± 0.35
same,promoter activity interaction Z-score,[3]; [20],0.0677 ± 0.43
same,promoter activity interaction Z-score,[3]; [21],1.05 ± 0.56
same,promoter activity interaction Z-score,[3]; [22],0.354 ± 0.32
same,promoter activity interaction Z-score,[4]; [7],0.0479 ± 0.44
same,promoter activity interaction Z-score,[4]; [8],-0.325 ± 0.089
same,promoter activity interaction Z-score,[4]; [9],-0.283 ± 0.23
same,promoter activity interaction Z-score,[4]; [10],0.755 ± 0.19
same,promoter activity interaction Z-score,[4]; [11],0.8822 ± 0.0041
same,promoter activity interaction Z-score,[4]; [12],-0.684 ± 0.34
same,promoter activity interaction Z-score,[4]; [13],0.316 ± 0.54
same,promoter activity interaction Z-score,[4]; [14],0.739 ± 0.8
same,promoter activity interaction Z-score,[4]; [15],-0.0584 ± 0.52
same,promoter activity interaction Z-score,[4]; [16],-0.117 ± 0.21
same,promoter activity interaction Z-score,[4]; [17],0.528 ± 1.2
same,promoter activity interaction Z-score,[4]; [18],0.716 ± 0.15
same,promoter activity interaction Z-score,[4]; [19],0.0675 ± 0.18
same,promoter activity interaction Z-score,[4]; [20],-0.557 ± 0.22
same,promoter activity interaction Z-score,[4]; [21],0.839 ± 0.21
same,promoter activity interaction Z-score,[4]; [22],0.434 ± 0.44
same,promoter activity interaction Z-score,[5]; [7],0.0175 ± 0.013
same,promoter activity interaction Z-score,[5]; [8],0.0495 ± 0.085
same,promoter activity interaction Z-score,[5]; [9],-0.108 ± 0.04
same,promoter activity interaction Z-score,[5]; [10],0.122 ± 0.064
same,promoter activity interaction Z-score,[5]; [11],-0.0402 ± 0.16
same,promoter activity interaction Z-score,[5]; [12],0.0487 ± 0.082
same,promoter activity interaction Z-score,[5]; [13],0.0552 ± 0.025
same,promoter activity interaction Z-score,[5]; [14],0.246 ± 0.033
same,promoter activity interaction Z-score,[5]; [15],-0.0559 ± 0.065
same,promoter activity interaction Z-score,[5]; [16],0.167 ± 0.11
same,promoter activity interaction Z-score,[5]; [17],-0.0558 ± 0.063
same,promoter activity interaction Z-score,[5]; [18],0.254 ± 0.11
same,promoter activity interaction Z-score,[5]; [19],0.021 ± 0.14
same,promoter activity interaction Z-score,[5]; [20],-0.0152 ± 0.023
same,promoter activity interaction Z-score,[5]; [21],0.0293 ± 0.054
same,promoter activity interaction Z-score,[5]; [22],-0.0927 ± 0.013
same,promoter activity interaction Z-score,[6]; [7],0.134 ± 0.031
same,promoter activity interaction Z-score,[6]; [8],0.258 ± 0.13
same,promoter activity interaction Z-score,[6]; [9],-0.735 ± 1.3
same,promoter activity interaction Z-score,[6]; [10],-0.0946 ± 0.53
same,promoter activity interaction Z-score,[6]; [11],-0.218 ± 0.42
same,promoter activity interaction Z-score,[6]; [12],-0.677 ± 0.19
same,promoter activity interaction Z-score,[6]; [13],0.0662 ± 0.039
same,promoter activity interaction Z-score,[6]; [14],1.55 ± 0.98
same,promoter activity interaction Z-score,[6]; [15],-0.434 ± 0.14
same,promoter activity interaction Z-score,[6]; [16],-0.318 ± 0.84
same,promoter activity interaction Z-score,[6]; [17],-0.696 ± 1
same,promoter activity interaction Z-score,[6]; [18],-0.168 ± 1
same,promoter activity interaction Z-score,[6]; [19],-0.582 ± 0.18
same,promoter activity interaction Z-score,[6]; [20],-0.123 ± 0.94
same,promoter activity interaction Z-score,[6]; [21],0.23 ± 0.54
same,promoter activity interaction Z-score,[6]; [22],-0.453 ± 0.91
